FadD28 FP inh – inhibitors of Mycobacterium tuberculosis FadD28 bisubstrate binding; FadD28 bisubstrate probe binding, fluorescence polarization; inhibition, % at 12.5 µM; 360,000 tested, 0.22% active; AID 588549; in the data active = inhibition above about 8.5%, passing the limit was not always enough
PfHsp40 rescue – compounds rescuing yeast from Plasmodium falciparum HSP40 toxicity; S. cerevisiae expressing PfHsp40, growth rescue, ATP luminescence; growth rescue, % at 12.5 µM; 340,000 tested, 0.68% active; AID 504582; in the data active = growth rescue above about 28%, passing the limit was not always enough;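 note: yeast W303a lacking pdr1 and pdr3 grown in galactose medium; growth measured after three days at 30 °C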
PrP UTR inh – suppresses PrP 5' UTR mRNA reporter expression. inhibition, % (test concentration not listed). cell-based PrP 5' UTR mRNA reporter, plate reader. 340,000 tested, 0.35% active. AID 488862; in the data active = inhibition above about 52%; note: 0 = median of the neutral control wells
Yp Topo-I inh – inhibitors of Yersinia pestis topoisomerase I | 360,000 tested, 0.064% active | Y. pestis Topo-I cleavage product accumulation, plate reader | activity, % at 10 µM; in the data active = activity above about 50%, passing the limit was not always enough
BioA inh-1 – inhibitors of Mycobacterium tuberculosis BioA enzyme. purified M. tuberculosis BioA enzyme, plate reader. inhibition, % at 9.99 µM. 360,000 tested, 0.096% active; in the data active = inhibition above about 40%
BioA inh-2 – inhibitors of Mycobacterium tuberculosis BioA enzyme | 310 tested, under 10 active | purified BioA enzyme, plate reader, dose response | max activity, % | shares compounds with BioA inh-1;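 note: top concentration of the dilution series was 10 µM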
Target sequence (P9WQ81 whole entry, looked up): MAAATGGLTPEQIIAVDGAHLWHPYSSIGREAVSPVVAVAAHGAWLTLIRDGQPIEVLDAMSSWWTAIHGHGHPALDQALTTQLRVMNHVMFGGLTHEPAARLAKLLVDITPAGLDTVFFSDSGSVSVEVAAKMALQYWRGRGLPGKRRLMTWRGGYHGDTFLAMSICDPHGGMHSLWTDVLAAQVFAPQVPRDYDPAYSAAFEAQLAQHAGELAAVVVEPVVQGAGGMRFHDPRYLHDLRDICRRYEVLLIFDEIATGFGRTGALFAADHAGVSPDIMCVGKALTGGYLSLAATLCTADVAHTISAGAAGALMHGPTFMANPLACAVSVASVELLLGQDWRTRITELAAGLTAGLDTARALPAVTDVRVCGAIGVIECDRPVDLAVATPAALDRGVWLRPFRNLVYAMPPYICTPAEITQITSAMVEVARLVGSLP
HepG2 cytotox – cytotoxicity in HepG2 cells. plate reader. max activity, %. 310 tested, under 10 active. AID 651898. shares compounds with BioA inh-1
NIH3T3 tox 5 – kills NIH3T3 cells. NIH3T3 cytotoxicity, plate reader. 310 tested, under 10 active. shares compounds with BioA inh-1. activity change, negative = cytotoxicity, % at 26 µM. AID 651900
The depositor's hits bear a star; i = inactive; · = not tested or not shown; [ ] = dose if it differs, or a comment. An excerpt weighted towards active compounds, which were near 1.1% of everything screened. Unless noted, the rule behind the calls is not given here.

SMILES	FadD28 FP inh	PfHsp40 rescue	PrP UTR inh	Yp Topo-I inh	BioA inh-1	BioA inh-2	HepG2 cytotox	NIH3T3 tox 5
COc1ccc(CCN(C)c2ccc(C(N)=O)cc2[N+](=O)[O-])cc1OC	0	0	4	-11	49*	-8	-12	-9
O=C(Nc1nccs1)[C@H]1[C@H](CO)[C@H]2Cn3c(ccc(-c4cccnc4)c3=O)[C@H]2N1CC1CCCC1	·	·	·	·	52*	-6	i	14
CO[C@@H](C(=O)N(C)C[C@@H]1OCc2ccccc2-c2ccccc2C(=O)N([C@H](C)CO)C[C@H]1C)c1ccccc1	·	·	·	·	0	·	·	·
CC(=O)c1ccc(NC(=O)CN2CCN(c3ccccc3)CC2)cc1	-3	0	-16	-2	55*	-6	9	-3
CC1(C(=O)NCc2ccc(F)c(F)c2)Cc2c(-c3cccc(C(N)=O)c3)ccnc2O1 (configuration not stated)	-4	·	·	10	62*	20	14	-1
C#CCSc1nnc(-c2sc(-c3ccccc3)nc2C)n1C	-1	2	-19	-2	60*	-3	-14	3
COc1ccccc1NC(=O)N[C@@H]1CC[C@H](CCn2cc(-c3cccnc3)nn2)O[C@H]1CO	·	·	·	·	57*	5	i	-9
CCc1c(C)nc2ncnn2c1Nc1ccc(C#N)c(Cl)c1	0	-1	2	-6	40*	-6	-7	-7
O=C(/C=C/c1cccs1)NC(=S)NNC(=O)c1ccccc1O	-1	·	-19	-5	·	·	·	·
CCN1CCN(c2ccc([N+](=O)[O-])cc2C=C2C(=O)NC(=O)NC2=O)CC1	-3	1	-6	0	0	·	·	·
COCC(=O)N1C[C@H](C)[C@@H](OC)CN(C)C(=O)c2cc(NC(=O)C3CCC3)ccc2OC[C@@H]1C	·	·	·	·	-3	·	·	·
CCNC(=O)C[C@H]1CC[C@@H]2[C@@H](COc3ccc(NC(=O)Nc4cccc(F)c4)cc3C(=O)N2C)O1	·	·	·	·	42*	6	i	-4
O=C(Nc1ccc(NS(=O)(=O)c2ccccc2)cc1)c1cccnc1	4	0	-18	-4	52*	9	-9	-3
CN1c2ccc(-c3cccc(F)c3)cc2[C@@H]2[C@@H](CCN2C(=O)c2ccncc2)[C@H]1CO	·	·	·	·	50*	6	i	-3[23.5 µM]
CSc1ccc(S(=O)(=O)N2CCC(C(=O)Nc3cccnc3)CC2)cc1	-1	0	-11	-4	71*	-6	-17	3
CCOc1ccc2[nH]c(=O)c(CN(Cc3cccnc3)C(=O)Nc3ccccc3OC)cc2c1	0	-1	-19	21	-1	·	·	·
CN1c2ccc(-c3ccccc3)cc2[C@H]2[C@H](CCN2C(=O)c2ccccc2F)[C@H]1CO	·	·	·	·	46*	-5	i	-9[23.5 µM]
CC(=O)N1CCN(c2ccc([N+](=O)[O-])cc2C=C2C(=O)NC(=O)NC2=O)CC1	-2	-1	-23	-4	44*	-6	14	8
COc1ccc(NC2c3ccccc3C(=O)N2c2cccnc2)cc1Cl (configuration not stated)	-4	1	-17	1	51*	-7	-16	-3
CCCOC(=O)c1cccc(NC(=O)c2cccnc2)c1	-2	1	-7	0	43*	-8	7	-3
Oc1ccc2c3c1O[C@H]1c4[nH]c5ccccc5c4C[C@@]4(O)[C@@H](C2)N(CC2CC2)CC[C@]314	0	-1	-18	-6	2	·	·	·
Cc1c(OCC(=O)NCc2ccccn2)ccc2c3c(c(=O)oc12)CCCC3	-1	1	4	5	-2	·	·	·
O=C(Nc1ccccc1F)N[C@@H]1CC[C@@H](CC(=O)N2CCCCC2)O[C@@H]1CO	·	·	·	·	-6	·	·	·
Cc1nc2nc(SCC(=O)N3CCOCC3)nn2c(C)c1Cc1ccccc1	0	0	-4	2	111*	-4	-7	-6
CN1c2ccc(-c3ccccc3F)cc2[C@H]2[C@H](CCN2C(=O)CN2CCOCC2)[C@H]1CO	·	·	·	·	18	·	·	·
SMILES	FadD28 FP inh	PfHsp40 rescue	PrP UTR inh	Yp Topo-I inh	BioA inh-1	BioA inh-2	HepG2 cytotox	NIH3T3 tox 5
Cc1ccc(OC(=O)COc2ccccc2C)c(-n2nc3ccccc3n2)c1	2	0	-74	3	-5	·	·	·
Cc1cc(C)cc(NC(=O)CN(C)S(=O)(=O)c2cnc[nH]2)c1	-2	0	-15	4	3	·	·	·
CC1Cc2nc(SCC(=O)N3CCOCC3)n(-c3ccccc3)c(=O)c2S1 (configuration not stated)	0	0	-11	0	63*	-7	-8	-2
CNC(=O)Oc1cccc(-c2cn3cc(Cl)ccc3n2)c1	1	-1	-4	2	·	·	·	·
Cc1cccc(S(=O)(=O)N[C@@H]2CC[C@@H](CCn3cc(-c4ccccn4)nn3)O[C@@H]2CO)c1	·	·	·	·	3	·	·	·
Cc1ccc(/C=C(\CCC(=O)O)c2nc3ccccc3s2)cc1[N+](=O)[O-]	-1	2	-10	10	90*	-5	6	2
COc1ccc(-c2nc3ccc(Cl)cn3c2Cc2ccccc2)cc1OC	-6	·	·	·	70*	-9	-13	-7
CCNC(=O)[C@H]1[C@H](CO)[C@H]2Cn3c(ccc(-c4cccc(F)c4)c3=O)[C@H]2N1C(=O)Cc1cccnc1	·	·	·	·	42*	-5	i	0
Cc1nn(CCC(=O)O)c2nc(-c3cccnc3)cc(C(F)(F)F)c12	-1	-1	0	-7	48*	7	10	-1
CCc1ccc(-c2ccc(SCC(=O)NC3CCCC3)nn2)cc1	-4	·	·	-4	-1	·	·	·
CC(C)NC(=O)Nc1ccc2c(c1)C(=O)N(C)[C@H]1CC[C@@H](CC(=O)NCC(F)(F)F)O[C@@H]1CO2	·	·	·	·	-11	·	·	·
O=C(C[n+]1cc(-c2ccc(Cl)cc2)n2c1CCC2)N1c2ccccc2Sc2ccccc21	-2	2	-23	2	61*	-6	-11	0
Cc1ccc(Cc2c(C)nc3nc(SCC(=O)NCc4ccco4)nn3c2C)cc1	-1	0	-25	17	50*	-6	12	0
CCOc1ccc(NC(=O)CC2CC(C)(C)OC2=O)cc1 (configuration not stated)	-2	0	2	2	3	·	·	·
C[C@@H]1CN([C@@H](C)CO)S(=O)(=O)c2ccc(C#CCN(C)C)cc2O[C@H]1CN(C)C(=O)C1CCC1	·	·	·	·	0	·	·	·
COCC(=O)Nc1ccc2c(c1)[C@@H]1C[C@@H](CC(=O)NCc3ccc4c(c3)OCO4)O[C@@H](CO)[C@@H]1O2	·	·	·	·	-2	·	·	·
C[C@@H](C[C@@H](O)[C@H](O)C(C)(C)O)[C@@H]1CC[C@]2(C)C3=CC[C@H]4C(C)(C)C(=O)CC[C@]4(C)[C@H]3CC[C@@]12C	-1	-2	-12	13	-2	·	·	·
O=C(NCc1ccco1)c1ccc2nccnc2c1	-3	1	-12	10	1	·	·	·

Bioassay records (PubChem)
